# PubChem BioAssay (NCATS)
# Unmarked numbers belong to inactive results. Inconclusive results are not listed. The source made the active and inactive calls. Unless noted, how the calls were made is not given here.
# Columns and labels:
# [1] = target: Nuclear receptor subfamily 1 group I member 2 (Rattus norvegicus) (UniProt Q9R1A7); assay: qHTS assay for small molecule activators of the rat pregnane X receptor (rPXR) signaling pathway (AID 651751); conditions: rPXR reporter cells, luciferase (One-Glo), 24 h; further: 0% is about no effect
# Nuclear receptor subfamily 1 group I member 2 (Rattus norvegicus), sequence (Q9R1A7 whole entry, looked up): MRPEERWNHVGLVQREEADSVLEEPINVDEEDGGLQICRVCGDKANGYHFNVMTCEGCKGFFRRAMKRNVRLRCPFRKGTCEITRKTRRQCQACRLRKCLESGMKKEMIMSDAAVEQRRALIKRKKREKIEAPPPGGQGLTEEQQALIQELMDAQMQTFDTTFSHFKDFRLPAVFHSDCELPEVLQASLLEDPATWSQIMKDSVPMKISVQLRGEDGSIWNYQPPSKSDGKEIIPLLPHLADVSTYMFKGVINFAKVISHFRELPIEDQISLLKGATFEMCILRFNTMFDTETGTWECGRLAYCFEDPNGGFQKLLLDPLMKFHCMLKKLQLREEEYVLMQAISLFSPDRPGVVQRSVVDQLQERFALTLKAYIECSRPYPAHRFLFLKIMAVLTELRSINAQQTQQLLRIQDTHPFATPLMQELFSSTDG
# [2] = qHTS assay for small molecule activators of the human pregnane X receptor (PXR) signaling pathway (AID 720659); conditions: DPX-2 HepG2 CYP3A4-luciferase, 24 h; series mostly up to 92.3 µM; further: 0% is about no effect
# astro = assay: Drug repurposing screens with cells derived from glioblastoma tumor samples (AID 1345199; active means well fitted inhibition curve with a large enough effect; further: nearly all actives have a fitted effect of over 40% in size; further: potency means the concentration at half of the fitted maximal effect); conditions: viability, ATP luminescence, 48 h; series mostly up to 45.9 µM
# In short: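 Primary testing used CD133+ neurospheres from four GBM patients, seven concentrations, 48 h exposure and ATP-based viability; confirmation added three slower-growing patient lines.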
structure (smiles),measurement,setting,value
O=C1C=CC(=O)C=C1,max response,[1],0.171%
same,outcome,[2],inactive
CO[C@H]1[C@@H](O)C[C@H](O[C@H]2[C@@H](O)C[C@H](O[C@H]3[C@@H](O)C[C@H](O[C@H]4CC[C@@]5(C)[C@H](CC[C@@H]6[C@@H]5C[C@@H](O)[C@]5(C)[C@@H](C7=CC(=O)OC7)CC[C@]65O)C4)O[C@@H]3C)O[C@@H]2C)O[C@@H]1C,Potency,astro,282 nM (active)
COc1ccc2c(c1OC)C(=O)OC2C1c2cc3c(cc2CCN1C)OCO3 (stereo not given),max response,[1],3.69%
O=C1CN=C(c2ccccc2)c2cc(Cl)ccc2N1CC1CC1,Potency,astro,inactive
